# Measurements as given in PubChem BioAssay.
# Where “and” joins values, the source holds several entries; their conditions need not be identical. Equal values may be shown once. Some compounds were tested as several samples or in several runs, with calls that do not always agree. Calls of active or inactive are those of the source. Unless noted, the rule behind the calls is not given here.
# Columns and labels:
# [1] = system: Wnt5a (protein binding on small-molecule microarray); experiment: small molecules binding Wnt5a protein – biophysical, small-molecule microarray, 635/667 nm fluorescence, primary screen (AID 1142); settings: 635 nm fluorescence, higher = more signal;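 note: fluorescence read at 667 nm with signal to noise per printed feature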
# [2] = ATP-based viability of Huh7 replicon cells – cell-based, CellTiter-Glo luminescence, basal, 48 h, cytotoxicity control for HCV replication inhibitor project, primary screen (AID 1143); settings: higher = more signal, called active from +8 up or from −8 down;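 note: Huh7 hepatoma cells carrying a hepatitis C replication reporter with no stimulus; test concentration not given here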
# [3] = Pseudomonas biofilm growth suppression – PAO1 strain, BacTiter-Glo luminescence, LB-PBS, primary screen (AID 1144); settings: P. aeruginosa PAO1 biofilm, 12 h, higher = more signal
# [4] = basal CRE-LacZ reporter activity in PC12 – cell-based, unstimulated, primary screen (AID 1145); settings: no forskolin, luminescence, 4.5 h, higher = more signal, called active from +8 up or from −8 down
# [5] = forskolin-driven CRE-LacZ activity in PC12 – cell-based, CRE-LacZ reporter, forskolin-stimulated, primary screen (AID 1146); settings: luminescence, 4.5 h, higher = more signal, called active from +8 up or from −8 down;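 note: PC12 cells with 6xCRE LacZ reporter stimulated by forskolin 10 µM; beta-galactosidase reporter signal reflecting CREB driven transcription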
# [6] = target: Streptavidin (Streptomyces avidinii) (UniProt P22629); experiment: compounds binding control protein streptavidin – biophysical, small-molecule microarray, 635/667 nm fluorescence, artefact control for SMM compound annotation, primary screen (AID 1147); settings: higher = more signal;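 note: signal reflects streptavidin binding to arrayed compounds as a control protein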
# [7] = probe aInhba binding on compound microarray – biochemical, small-molecule microarray, 635/667 nm fluorescence, primary screen (AID 1148); settings: higher = more signal;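 note: score merges 667nm spot fluorescence with signal-to-noise for antibody binding to printed compounds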
# [8] = target: Torsin-1A (Homo sapiens) (UniProt O14656); experiment: TOR1A wild-type binding on microarray – cell lysate, small-molecule microarray, lysate, 635/667 nm, primary screen (AID 1149); settings: COS7 hTOR1A-WT lysate, 635 nm fluorescence, higher = more signal
# [9] = target: Torsin-1A (Homo sapiens) (UniProt O14656); experiment: torsin A mutant lysate binding on microarrays – cell lysate, small-molecule microarray, COS7 lysate, 635/667 nm fluorescence, primary screen (AID 1150); settings: COS7 hTOR1A mutant lysate, 635 nm fluorescence, higher = more signal;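 note: score pools 667 nm emission and signal to noise measuring lysate protein binding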
# [10] = system: Sonic hedgehog protein (Shh); experiment: Sonic hedgehog microarray binding compounds – biochemical, small-molecule microarray, 635/667 nm fluorescence, primary screen (AID 1151); settings: 635 nm fluorescence, higher = more signal;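 note: Shh protein binding to compounds spotted on small-molecule microarray slides; score combines spot fluorescence intensity with signal-to-noise across triplicate slides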
# [11] = optical density shifts of acrAB sulA E. coli – strain DRC41, OD650, 48 h, E. coli filamentation inducer project, primary screen (AID 1152); settings: higher = more signal, called active from +8 up or from −8 down;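 note: E. coli MC1000 strain DRC41 lacking acrAB efflux pump and sulA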
# [12] = probe aLefty1 binding on compound microarray – biochemical, small-molecule microarray, 635/667 nm fluorescence, primary screen (AID 1153); settings: higher = more signal;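 note: score merges spot fluorescence with signal-to-noise ratio from the scanned slide images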
# [13] = plasmodial surface anion channel blockers, osmotic lysis – cell-based, P. falciparum Indochina, OD700, 1 h, primary screen (AID 1154); settings: P. falciparum Indochina infected RBC osmotic lysis, higher = more signal, called active from +8 up or from −8 down
# [14] = plasmodial surface anion channel blockers, osmotic lysis – cell-based, P. falciparum Indochina, OD700, 2 h, primary screen (AID 1155);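 note: lysis reports solute entry through the parasite surface anion channel PSAC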; settings: P. falciparum Indochina infected erythrocytes, higher = more signal, called active from +8 up or from −8 down
# [15] = changes in parasitized red cell lysis, either direction – P. falciparum Indochina, OD700, 3 h, PSAC antagonist project, primary screen (AID 1156); settings: P. falciparum-infected erythrocytes, osmotic lysis, higher = more signal, called active from +8 up or from −8 down
# [16] = plasmodial surface anion channel blockers, osmotic lysis – cell-based, P. falciparum Indochina, OD700, 18 h, primary screen (AID 1157); settings: P. falciparum Indochina infected erythrocytes, osmotic lysis OD700, 18 h; higher = more signal, called active from +8 up or from −8 down
# [17] = S6 kinase pathway phospho-S6 level changes – cell-based, A549, cytoblot, luminescence, serum-stimulated, primary screen (AID 1158); settings: 5 h, higher = more signal;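 note: serum-stimulated A549 lung adenocarcinoma cells; signal is phosphorylated S6 detected by cytoblot immunostaining with HRP secondary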
# [18] = target: NADPH oxidase 2 (Homo sapiens) (UniProt P04839); experiment: compounds shifting NOX2 Amplex Red fluorescence – cell-based, HEK293-NOX2, PMA-stimulated, NOX inhibitor project, primary screen (AID 1159); settings: 45 min, higher = more signal, called active from +8 up or from −8 down; note: test concentration not given here
# [19] = target: NADPH oxidase 4 (Homo sapiens) (UniProt Q9NPH5); experiment: compounds shifting NOX4 Amplex Red fluorescence – cell-based, HEK293-NOX4, tetracycline-induced, NOX inhibitor project, primary screen (AID 1160); settings: HEK293-NOX4, Amplex Red H2O2 fluorescence, 45 min; higher = more signal, called active from +8 up or from −8 down
# [20] = target: NADPH oxidase 5 (Homo sapiens) (UniProt Q96PH1); experiment: compounds shifting NOX5 Amplex Red fluorescence – cell-based, HEK293-NOX5, NOX inhibitor project, primary screen (AID 1161); settings: HEK293-NOX5, ionomycin, 45 min, higher = more signal
# Chain of NADPH oxidase 5 (Homo sapiens) (Q96PH1 whole entry, looked up): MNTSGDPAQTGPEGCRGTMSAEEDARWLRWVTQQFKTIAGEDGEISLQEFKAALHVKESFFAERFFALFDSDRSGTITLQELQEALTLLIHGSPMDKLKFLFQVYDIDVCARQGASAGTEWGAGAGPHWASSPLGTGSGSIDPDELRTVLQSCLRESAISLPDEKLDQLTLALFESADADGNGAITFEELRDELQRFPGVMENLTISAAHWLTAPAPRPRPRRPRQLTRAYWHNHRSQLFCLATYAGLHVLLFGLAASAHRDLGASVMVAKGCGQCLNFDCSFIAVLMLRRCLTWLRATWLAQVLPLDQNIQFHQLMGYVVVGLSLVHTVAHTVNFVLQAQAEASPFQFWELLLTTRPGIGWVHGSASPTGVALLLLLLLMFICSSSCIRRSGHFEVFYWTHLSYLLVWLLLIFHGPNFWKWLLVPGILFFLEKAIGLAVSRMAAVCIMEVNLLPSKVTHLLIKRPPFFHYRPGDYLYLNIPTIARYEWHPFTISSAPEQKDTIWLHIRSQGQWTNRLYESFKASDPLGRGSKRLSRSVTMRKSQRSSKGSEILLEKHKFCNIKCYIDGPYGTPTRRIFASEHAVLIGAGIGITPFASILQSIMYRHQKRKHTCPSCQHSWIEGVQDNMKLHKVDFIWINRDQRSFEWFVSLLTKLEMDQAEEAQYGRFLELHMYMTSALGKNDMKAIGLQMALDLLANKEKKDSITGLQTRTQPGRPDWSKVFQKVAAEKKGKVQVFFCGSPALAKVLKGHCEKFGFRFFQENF
# Chain of Streptavidin (Streptomyces avidinii) (P22629 whole entry, looked up): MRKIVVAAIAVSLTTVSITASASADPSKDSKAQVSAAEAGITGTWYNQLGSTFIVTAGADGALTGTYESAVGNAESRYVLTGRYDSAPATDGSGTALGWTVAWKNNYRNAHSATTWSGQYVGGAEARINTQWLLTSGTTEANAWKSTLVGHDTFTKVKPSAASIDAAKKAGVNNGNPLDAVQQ
# Chain of NADPH oxidase 4 (Homo sapiens) (Q9NPH5 whole entry, looked up): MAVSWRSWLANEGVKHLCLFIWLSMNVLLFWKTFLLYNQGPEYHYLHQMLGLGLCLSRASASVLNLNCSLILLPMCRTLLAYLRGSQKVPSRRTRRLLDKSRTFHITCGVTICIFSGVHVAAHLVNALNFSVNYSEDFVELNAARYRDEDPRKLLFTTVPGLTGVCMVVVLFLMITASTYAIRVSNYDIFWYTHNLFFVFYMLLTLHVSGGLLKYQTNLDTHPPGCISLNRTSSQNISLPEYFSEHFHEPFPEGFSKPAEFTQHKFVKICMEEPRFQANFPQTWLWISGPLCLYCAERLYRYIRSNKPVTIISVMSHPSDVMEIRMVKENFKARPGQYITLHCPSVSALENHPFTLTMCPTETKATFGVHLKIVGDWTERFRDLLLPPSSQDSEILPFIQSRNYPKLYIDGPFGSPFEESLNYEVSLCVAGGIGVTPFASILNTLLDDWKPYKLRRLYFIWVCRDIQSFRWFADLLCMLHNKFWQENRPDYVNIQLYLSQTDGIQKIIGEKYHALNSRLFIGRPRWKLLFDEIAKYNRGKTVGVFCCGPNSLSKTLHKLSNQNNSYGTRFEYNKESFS
# Chain of Torsin-1A (Homo sapiens) (O14656 whole entry, looked up): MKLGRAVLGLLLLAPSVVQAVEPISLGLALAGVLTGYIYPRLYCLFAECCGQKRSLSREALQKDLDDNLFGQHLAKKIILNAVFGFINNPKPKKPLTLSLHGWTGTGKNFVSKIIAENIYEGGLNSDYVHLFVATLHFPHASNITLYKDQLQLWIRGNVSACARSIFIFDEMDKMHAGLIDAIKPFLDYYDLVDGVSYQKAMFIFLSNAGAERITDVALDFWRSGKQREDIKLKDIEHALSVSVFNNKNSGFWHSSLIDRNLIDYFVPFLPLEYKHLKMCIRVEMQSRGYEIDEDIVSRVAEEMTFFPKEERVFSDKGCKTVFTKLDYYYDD
# Chain of NADPH oxidase 2 (Homo sapiens) (P04839 whole entry, looked up): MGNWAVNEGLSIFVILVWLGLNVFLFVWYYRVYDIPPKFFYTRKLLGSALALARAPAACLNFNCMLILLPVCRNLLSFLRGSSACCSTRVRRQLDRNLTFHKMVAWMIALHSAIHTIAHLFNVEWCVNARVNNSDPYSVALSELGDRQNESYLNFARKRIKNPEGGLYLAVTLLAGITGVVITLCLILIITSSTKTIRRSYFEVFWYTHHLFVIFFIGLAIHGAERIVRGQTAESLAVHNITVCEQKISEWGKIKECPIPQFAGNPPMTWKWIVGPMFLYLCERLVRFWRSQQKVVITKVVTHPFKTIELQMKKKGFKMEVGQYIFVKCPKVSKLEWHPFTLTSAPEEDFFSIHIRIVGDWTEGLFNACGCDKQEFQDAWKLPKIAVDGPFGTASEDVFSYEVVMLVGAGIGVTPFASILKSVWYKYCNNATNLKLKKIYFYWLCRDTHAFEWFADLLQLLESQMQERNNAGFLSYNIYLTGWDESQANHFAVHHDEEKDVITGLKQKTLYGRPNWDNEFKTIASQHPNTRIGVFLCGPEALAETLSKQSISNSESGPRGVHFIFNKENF
Compound,composite z-score [1],z-score [2],z-score [3],z-score [4],z-score [5],composite z-score [6],composite z-score [7],composite z-score [8],composite z-score [9],composite z-score [10],z-score [11],composite z-score [12],z-score [13],z-score [14],z-score [15],z-score [16],z-score [17],z-score [18],z-score [19],z-score [20]
CCOC(=O)NN=C1C[C@@H](O)[C@@H](O)[C@@H]2[C@@H]3C(=O)N(Cc4ccccc4)C(=O)[C@@H]3CC[C@@H]12,-0.0099,0.162 (inactive),-0.0519 (inactive),0.52 (inactive),0.0513 (inactive),-0.199,-0.178,0.832,0.304,0.773,-2.78 (inactive),-0.641,1.04 (inactive),0.628 (inactive),0.979 (inactive),0.403 (inactive),-0.154,-0.6 (inactive),-0.393 (inactive),-0.365
C=CCN(C(=O)C1N(c2c(Cl)cccc2CO)C(=O)C2C(C(=O)O)C3C=CC21O3)c1ccc(OC)cc1 (stereo not given),-0.898 and -0.782,-0.443 (inactive) and -0.172 (inactive),-0.927 (inactive) and -0.513 (inactive),-0.623 (inactive) and 0.0645 (inactive),-0.297 (inactive) and -0.684 (inactive),-1 and -1.55,-0.874 and -0.379,-2.69 and -1.75,-1.94 and -1.61,-1.22 and -0.893,0.971 (inactive) and 2.55 (inactive),-1.1 and -0.253,2.56 (inactive) and -0.975 (inactive),0.516 (inactive) and -1.35 (inactive),0.336 (inactive) and -0.988 (inactive),0.287 (inactive) and -1.34 (inactive),-0.403 and 1.78,0.868 (inactive) and -0.148 (inactive),-0.286 (inactive) and -0.651 (inactive),-0.136 and 0.192
C[C@@H]1CN2[C@@H](CC[C@@H](C)[C@@H]2c2ccc(Br)cc2)C(=O)O1,-0.174 and -0.0451,0.482 (inactive) and -0.656 (inactive),0.259 (inactive) and -1.1 (inactive),0.74 (inactive) and 2 (inactive),0.667 (inactive) and 0.0918 (inactive),-0.404 and -0.145,-0.193 and 0.0506,-0.467 and 0.111,0.0914 and 0.0837,0.486 and 0.218,-1.42 (inactive) and 0.0426 (inactive),0.0367 and -0.275,0.169 (inactive) and -0.313 (inactive),0.279 (inactive) and -1.09 (inactive),-0.425 (inactive) and -0.16 (inactive),0.125 (inactive) and -1.18 (inactive),-0.0649 and 1.61,1.55 (inactive) and -0.12 (inactive),-1 (inactive) and 0.168 (inactive),0.0337 and 0.614
COC(=O)[C@@]1(Cc2ccccc2)[C@H]2c3cc(C(=O)N(C)C)n(Cc4ccc(C)c(F)c4F)c3C[C@H]2CN1C(=O)c1ccccc1,0.0409 and 1.51,-4.98 (inactive) and -3.53 (inactive),-0.796 (inactive) and 0.655 (inactive),31.5 (active) and 0.972 (inactive),202 (active) and 0.38 (inactive),0.367 and 1.93,0.122 and 0.787,0.399 and 0.7,0.272 and 0.365,-0.678 and -0.165,-1.18 (inactive) and -1.91 (inactive),0.476 and 0.712,2.54 (inactive) and 4.12 (inactive),-0.6 (inactive) and 1.2 (inactive),0.425 (inactive) and 0.306 (inactive),-1.34 (inactive) and 1.21 (inactive),1.16 and 0.782,-3.14 (inactive) and 0.452 (inactive),-4.83 (inactive) and -1.66 (inactive),-5.5 and -1.88
CC(C)=NOC[C@@H](O)COCc1ccco1,-0.0761,0.326 (inactive),-0.209 (inactive),-1.71 (inactive),-0.619 (inactive),-0.499,-0.003,-0.469,2.08,0.712,0.534 (inactive),0.843,0.159 (inactive),0.365 (inactive),-0.0924 (inactive),0.0967 (inactive),0.566,0.0371 (inactive),0.0915 (inactive),0.125
C[C@@H]1CC[C@@H](C(=O)O)N[C@H]1c1ccc(-c2ccco2)cc1,0.266,0.0233 (inactive),-0.778 (inactive),-0.339 (inactive),-0.885 (inactive),0.192,-0.0791,1,0.406,0.611,-0.601 (inactive),0.0721,0.732 (inactive),1.2 (inactive),0.871 (inactive),0.883 (inactive),-0.282,-0.71 (inactive),0.156 (inactive),0.798
COC(=O)C1=C(C)N(Cc2ccccc2)C2=C3C(=O)N(c4ccccc4)C(=O)[C@@H]3[C@@](O)(C(=O)OC)C(=O)N2[C@@H]1c1ccccc1,0.297 and 0.678,-0.146 (inactive) and -1.82 (inactive),0.9 (inactive),2.72 (inactive) and -0.615 (inactive),-0.718 (inactive) and -0.78 (inactive),0.117 and 0.12,-0.024 and -0.0313,0.801 and 0.365,0.516 and 0.533,0.574 and 0.726,0.417 (inactive) and 0.339 (inactive),0.0752 and -0.0984,0.518 (inactive) and 0.516 (inactive),0.372 (inactive) and -0.427 (inactive),0.509 (inactive) and 0.736 (inactive),0.54 (inactive) and -0.962 (inactive),-0.528 and 1.43,-0.0787 (inactive) and 0.333 (inactive),-0.0918 (inactive) and 0.833 (inactive),-0.244 and 0.251
C=CCN(C(=O)C(c1cccs1)N(C(=O)/C=C\C(=O)O)c1ccc(CCO)cc1)C(C)(C)C (stereo not given),-0.156 and -1.27,-0.243 (inactive) and 0.38 (inactive),-0.638 (inactive) and 0.984 (inactive),-0.0859 (inactive) and 0.597 (inactive),0.332 (inactive) and -0.439 (inactive),-0.298 and -0.966,-0.154 and -0.227,-0.603 and -2.33,1.56 and -2.14,-0.754 and -1.36,0.381 (inactive) and -0.0974 (inactive),-0.134 and 0.0355,-0.274 (inactive) and -0.322 (inactive),-0.432 (inactive) and 0.0511 (inactive),-0.518 (inactive) and -0.338 (inactive),0.0097 (inactive) and 0.232 (inactive),1.36 and 0.123,0.0507 (inactive) and 0.27 (inactive),-0.86 (inactive) and -0.783 (inactive),0.274 and 0.335
C=C[C@@H](OC)[C@H](O)c1ccc(O)c(F)c1,-0.843 and -0.24,0.558 (inactive) and -0.495 (inactive),-0.776 (inactive) and 0.181 (inactive),0.572 (inactive) and 0.427 (inactive),-0.881 (inactive) and -0.122 (inactive),-1.35 and -1.17,-0.314 and -0.154,-1.65 and -0.846,-2.28 and -0.978,-0.644 and 0.0436,0.0737 (inactive) and 1.88 (inactive),-0.284 and -0.196,0.268 (inactive) and -0.347 (inactive),-0.132 (inactive) and -0.266 (inactive),-0.387 (inactive) and -0.924 (inactive),0.426 (inactive) and -1.02 (inactive),-0.422 and 1.68,0.203 (inactive) and -0.689 (inactive),-1.69 (inactive) and -0.842 (inactive),-1.64 and -1.95
CCOC(=O)NN=C1C[C@@H](O)[C@@H](O)[C@@H]2[C@@H]3C(=O)N(Cc4ccc5c(c4)OCO5)C(=O)[C@@H]3CC[C@@H]12,-0.0968,-0.299 (inactive),1.43 (inactive),-0.293 (inactive),-0.341 (inactive),0.79,-0.179,0.39,0.0143,0.191,0.806 (inactive),-0.14,6.5 (inactive),1.29 (inactive),1.34 (inactive),0.574 (inactive),-0.403,-0.00897 (inactive),0.786 (inactive),0.175
CC(CO)N1C(=O)[C@@H]2C3C(=O)OCCC=C[C@H]3OC23C=CCN(C(C)(C)C)C(=O)[C@@H]13 (stereo not given in full),-0.221 and 0.386,1.18 (inactive) and -0.0534 (inactive),1.02 (inactive) and 1.16 (inactive),-0.0859 (inactive) and -0.903 (inactive),-0.596 (inactive) and 0.158 (inactive),-1.5 and -0.476,-0.206 and 0.188,-0.0147 and 0.756,-0.0948 and 0.346,0.0735 and 0.915,-0.745 (inactive) and -0.506 (inactive),-0.224 and 0.227,0.901 (inactive) and 1.86 (inactive),-0.27 (inactive) and 0.449 (inactive),1.02 (inactive) and 0.409 (inactive),0.406 (inactive) and 0.112 (inactive),1.11 and -0.113,0.793 (inactive) and 1.49 (inactive),0.0644 (inactive) and 0.425 (inactive),1.96 and 2.84
